# Key:
# Conditions in all cases: concentration: 1 μM, replicates: in singlicate; n = 1
# EPHA2 = test system: EPHA2
# EPHA3 = test system: EPHA3
# EPHA4 = test system: EPHA4
# EPHA5 = test system: EPHA5
# EPHA6 = test system: EPHA6
# EPHA7 = test system: EPHA7
# EPHA8 = test system: EPHA8
# EPHB1 = test system: EPHB1
# EPHB2 = test system: EPHB2
# EPHB3 = test system: EPHB3
# EPHB4 = test system: EPHB4
# EPHB6 = test system: EPHB6
# ERBB2 = test system: ERBB2
# ERBB3 = test system: ERBB3
# ERBB4 = test system: ERBB4
# ERK1 = test system: T1, ERK1
# T1 construct: gene MAPK3
# ERK2 = test system: T2, ERK2
# T2 construct: gene MAPK1
# ERK3 = test system: T3, ERK3
# T3 construct: gene MAPK6
# ERK4 = test system: T4, ERK4
# T4 construct: gene MAPK4
# ERK5 = test system: T5, ERK5
# T5 construct: gene MAPK7
# 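Further: KINOMEscan kinase panel screen.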
SMILES,%Inh (EPHA2) [%],%Inh (EPHA3) [%],%Inh (EPHA4) [%],%Inh (EPHA5) [%],%Inh (EPHA6) [%],%Inh (EPHA7) [%],%Inh (EPHA8) [%],%Inh (EPHB1) [%],%Inh (EPHB2) [%],%Inh (EPHB3) [%],%Inh (EPHB4) [%],%Inh (EPHB6) [%],%Inh (ERBB2) [%],%Inh (ERBB3) [%],%Inh (ERBB4) [%],%Inh (ERK1) [%],%Inh (ERK2) [%],%Inh (ERK3) [%],%Inh (ERK4) [%],%Inh (ERK5) [%]
COC(=O)C(NC(=O)NC1CCN(c2ccnc(Nc3ccc(F)cc3)n2)C1)c1ccccc1 (stereo not shown) [GSK1379712],0,0,3,0,2,0,10,10,11,1,6,92,20,0,0,2,0,0,24,13
COc1ccc(-c2coc3ccc(-c4nnc(C)o4)cc23)cc1,8,17,33,0,26,0,0,0,12,31,24,0,0,0,0,0,0,0,1,1
FC(F)(F)c1ccccc1-c1cc(-c2c[nH]nc2-c2ccccn2)ccn1 [GW679396],0,0,2,0,0,6,17,24,7,2,0,100,8,0,0,0,0,11,21,0
Cc1ccc(-c2nc(Nc3ccncc3)c3ccccc3n2)s1 [GSK189015],28,0,23,100,30,22,26,24,0,37,22,2,0,0,31,17,100,0,0,0
Cn1cnc2c(N)ncnc21 [SKF-97623],0,0,0,9,0,0,0,0,0,0,52,0,35,0,39,77,0,0,0,0
Cc1nccc(-c2c(-c3ccc(F)cc3)ncn2CCCN2CCOCC2)n1.Cl [SB-282975],16,0,4,10,8,9,10,15,15,3,0,15,0,34,0,6,8,0,96.5,25
CSc1ccc(-c2nc3n(c2-c2ccncc2)CCC3)cc1 [SKF-105561],0,5,14,0,0,9,0,0,0,8,21,15,0,0,3,0,0,0,0,0
O=C(Nc1n[nH]c2cc(-c3ccsc3)ccc12)C1CC1 [SB-732932],0,13,0,3,6,0,0,0,0,7,9,18,0,5,9,0,7,0,1,3
CCCCc1nn2ncccc2c1-c1ccnc(NC2CC2)n1 [GW684374],0,0,0,0,0,0,9,13,0,0,4,39,21,0,16,0,0,3,27,0
CC[C@@H]1CO[C@H](C(=O)Nc2ccccc2)CN1c1cc(-c2ccc3c(N)n[nH]c3c2)nc(NC)n1 [GSK2376236],21,13,6,0,9,2,9,8,14,16,16,3,8,0,18,0,0,8,42,7
COc1ccc(CSc2nnc(-c3ccc4nccn4c3)o2)cc1C(F)(F)F,7,8,11,10,9,15,16,17,0,7,16,0,0,9,0,0,0,18,0,1

# Reference: PMC5540273 (PLoS ONE, 2017)
